Assay results from article PMC7862700, “An all-to-all approach to the identification of sequence-specific readers for epigenetic DNA modifications on cytosine”.

Legend:
Assay in all cases: DAPPL (digital affinity profiling via proximity ligation, sequencing); 10 mM Tris-HCl pH 7.5, 50 mM NaCl, 1 mM DTT, 4% glycerol, room temperature, 30 min; GST-TFs on glutathione beads, 16-mer random dsDNA library, 0.1% formaldehyde crosslink after washing; high values mean tight binding
FEV = molecular target: T1, FEV (Homo sapiens, UniProt Q99581 1-238); settings: protein: recombinant; tags: N-terminal GST; dsDNA, one strand shown
T1 sequence: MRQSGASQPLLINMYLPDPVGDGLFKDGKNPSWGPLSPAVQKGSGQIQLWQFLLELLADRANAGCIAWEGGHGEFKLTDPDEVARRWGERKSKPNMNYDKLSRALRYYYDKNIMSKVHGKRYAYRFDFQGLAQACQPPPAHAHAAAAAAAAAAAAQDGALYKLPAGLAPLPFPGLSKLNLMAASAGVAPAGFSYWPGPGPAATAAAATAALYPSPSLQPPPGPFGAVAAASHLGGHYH
How it was run: (§1)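 The binding signal reported is, for every hexamer, its read frequency for a factor over its read frequency for the tag-only sample. Reads came from pools of yeast-expressed, GST-fused human transcription factors on glutathione beads, barcoded with DNA and mixed with that sample, which were incubated with 200 nmole of a random double-stranded 16-mer DNA library in Tris/NaCl/DTT/glycerol buffer at room temperature for 30 min. After washing, the pools were crosslinked with 0.1% formaldehyde, proximity-ligated with BsaI/T4 ligase for 1 h at 37 °C, PCR-amplified and sequenced on an Illumina NextSeq500.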

ETV5 = ETV5 (Homo sapiens, UniProt P41161 1-510); settings: protein: recombinant; tags: N-terminal GST; dsDNA, one strand shown
ETV5, sequence (P41161 whole entry): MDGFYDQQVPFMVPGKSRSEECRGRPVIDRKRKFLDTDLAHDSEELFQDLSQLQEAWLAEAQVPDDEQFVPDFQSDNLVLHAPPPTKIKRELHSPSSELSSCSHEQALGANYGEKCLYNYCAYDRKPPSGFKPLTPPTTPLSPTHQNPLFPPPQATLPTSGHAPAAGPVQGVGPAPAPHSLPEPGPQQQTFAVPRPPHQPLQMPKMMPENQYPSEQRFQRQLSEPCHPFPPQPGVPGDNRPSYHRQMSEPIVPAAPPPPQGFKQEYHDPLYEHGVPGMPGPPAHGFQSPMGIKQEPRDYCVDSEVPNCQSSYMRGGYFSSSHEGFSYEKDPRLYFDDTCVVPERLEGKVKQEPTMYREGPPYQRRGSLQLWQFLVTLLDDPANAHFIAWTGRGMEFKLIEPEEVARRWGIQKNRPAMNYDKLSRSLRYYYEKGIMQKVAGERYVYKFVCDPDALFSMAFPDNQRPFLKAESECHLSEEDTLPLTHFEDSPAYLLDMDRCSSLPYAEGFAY
How it was run: as §1

HSF1 = HSF1 (Homo sapiens, UniProt Q00613 1-529); settings: protein: recombinant; tags: N-terminal GST; chain copies: 3; dsDNA, one strand shown
HSF1, sequence (Q00613 whole entry): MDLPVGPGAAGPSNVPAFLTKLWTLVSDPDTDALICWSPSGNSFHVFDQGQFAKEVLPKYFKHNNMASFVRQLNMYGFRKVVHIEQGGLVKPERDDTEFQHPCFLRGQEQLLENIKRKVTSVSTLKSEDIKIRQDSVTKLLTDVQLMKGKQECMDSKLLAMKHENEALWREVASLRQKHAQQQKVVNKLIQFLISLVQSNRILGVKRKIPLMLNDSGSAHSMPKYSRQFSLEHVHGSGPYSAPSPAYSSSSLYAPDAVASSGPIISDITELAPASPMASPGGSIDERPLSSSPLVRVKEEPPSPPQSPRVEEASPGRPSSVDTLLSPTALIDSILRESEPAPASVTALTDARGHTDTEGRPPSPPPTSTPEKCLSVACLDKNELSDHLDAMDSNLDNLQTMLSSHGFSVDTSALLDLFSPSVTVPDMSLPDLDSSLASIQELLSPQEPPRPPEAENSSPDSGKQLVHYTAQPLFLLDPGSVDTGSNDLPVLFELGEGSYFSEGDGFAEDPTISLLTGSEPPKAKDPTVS
How it was run: as §1

SPIC = molecular target: T2, SPIC (Homo sapiens, UniProt Q8N5J4 1-248); settings: protein: recombinant; tags: N-terminal GST; dsDNA, one strand shown
T2 sequence: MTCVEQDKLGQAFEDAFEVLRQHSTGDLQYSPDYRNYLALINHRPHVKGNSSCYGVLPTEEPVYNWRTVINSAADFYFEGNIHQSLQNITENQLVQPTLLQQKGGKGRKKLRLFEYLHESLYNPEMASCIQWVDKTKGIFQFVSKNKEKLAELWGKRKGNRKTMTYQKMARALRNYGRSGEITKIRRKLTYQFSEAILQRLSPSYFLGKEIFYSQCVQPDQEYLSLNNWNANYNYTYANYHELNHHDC
How it was run: as §1

ELF4 = ELF4 (Homo sapiens, UniProt Q99607 1-663); settings: protein: recombinant; tags: N-terminal GST; dsDNA, one strand shown
ELF4, sequence (Q99607 whole entry): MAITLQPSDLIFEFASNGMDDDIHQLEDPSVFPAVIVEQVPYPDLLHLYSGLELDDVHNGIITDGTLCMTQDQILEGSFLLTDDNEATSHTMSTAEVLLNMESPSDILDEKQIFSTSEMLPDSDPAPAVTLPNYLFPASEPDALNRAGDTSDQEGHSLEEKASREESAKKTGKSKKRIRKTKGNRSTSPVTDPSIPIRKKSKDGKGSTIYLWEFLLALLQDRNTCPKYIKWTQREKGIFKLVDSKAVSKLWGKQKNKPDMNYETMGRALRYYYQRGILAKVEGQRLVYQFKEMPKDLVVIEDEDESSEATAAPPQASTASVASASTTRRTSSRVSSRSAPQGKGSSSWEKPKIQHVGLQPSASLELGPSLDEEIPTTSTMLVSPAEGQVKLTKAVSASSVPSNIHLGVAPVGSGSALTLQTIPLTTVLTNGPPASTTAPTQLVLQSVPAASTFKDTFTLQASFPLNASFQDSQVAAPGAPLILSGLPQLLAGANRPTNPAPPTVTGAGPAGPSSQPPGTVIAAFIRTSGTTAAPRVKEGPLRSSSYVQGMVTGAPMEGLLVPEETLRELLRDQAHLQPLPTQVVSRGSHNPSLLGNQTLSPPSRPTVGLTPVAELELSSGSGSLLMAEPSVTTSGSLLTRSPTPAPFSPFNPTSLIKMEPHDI
How it was run: as §1

ELK4 = molecular target: T3, ELK4 (Homo sapiens, UniProt P28324-2 1-405); settings: protein: recombinant; tags: N-terminal GST; dsDNA, one strand shown
T3 sequence: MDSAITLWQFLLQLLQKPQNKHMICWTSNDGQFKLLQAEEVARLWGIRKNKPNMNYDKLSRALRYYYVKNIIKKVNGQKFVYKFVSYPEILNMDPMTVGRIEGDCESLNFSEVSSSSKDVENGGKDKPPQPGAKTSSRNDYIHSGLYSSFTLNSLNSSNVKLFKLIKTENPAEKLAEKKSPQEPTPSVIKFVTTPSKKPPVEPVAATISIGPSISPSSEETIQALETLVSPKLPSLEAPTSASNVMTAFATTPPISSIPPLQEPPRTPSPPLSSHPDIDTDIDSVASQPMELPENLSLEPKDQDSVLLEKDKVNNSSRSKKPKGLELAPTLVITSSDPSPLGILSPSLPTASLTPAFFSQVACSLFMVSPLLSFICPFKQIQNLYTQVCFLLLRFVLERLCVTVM
How it was run: as §1

ETV2 = molecular target: T4, ETV2 (Homo sapiens, UniProt O00321 1-342); settings: protein: recombinant; tags: N-terminal GST; dsDNA, one strand shown
T4 sequence: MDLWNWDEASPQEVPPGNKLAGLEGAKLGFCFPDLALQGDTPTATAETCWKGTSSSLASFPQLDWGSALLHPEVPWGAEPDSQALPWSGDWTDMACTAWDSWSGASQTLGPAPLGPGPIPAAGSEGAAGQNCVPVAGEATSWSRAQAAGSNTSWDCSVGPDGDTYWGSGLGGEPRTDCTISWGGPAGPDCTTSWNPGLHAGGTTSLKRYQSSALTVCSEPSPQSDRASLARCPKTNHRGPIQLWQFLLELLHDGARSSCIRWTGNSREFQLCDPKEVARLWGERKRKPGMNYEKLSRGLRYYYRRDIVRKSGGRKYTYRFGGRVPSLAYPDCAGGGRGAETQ
How it was run: as §1

ELF3 = molecular target: T5, ELF3 (Homo sapiens, UniProt P78545 1-371); settings: protein: recombinant; tags: N-terminal GST; dsDNA, one strand shown
T5 sequence: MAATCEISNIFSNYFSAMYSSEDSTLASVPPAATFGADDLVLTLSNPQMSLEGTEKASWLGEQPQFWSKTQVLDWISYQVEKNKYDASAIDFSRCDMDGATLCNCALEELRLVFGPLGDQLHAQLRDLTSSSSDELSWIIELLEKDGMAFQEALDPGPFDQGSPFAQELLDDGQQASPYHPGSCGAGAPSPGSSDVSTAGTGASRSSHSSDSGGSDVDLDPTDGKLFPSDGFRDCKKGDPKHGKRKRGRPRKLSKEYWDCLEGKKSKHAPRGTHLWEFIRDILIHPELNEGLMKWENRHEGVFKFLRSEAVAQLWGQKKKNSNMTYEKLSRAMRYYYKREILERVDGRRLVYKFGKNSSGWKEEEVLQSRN
How it was run: as §1

CRX = CRX (Homo sapiens, UniProt O43186 1-299); settings: protein: recombinant; tags: N-terminal GST; dsDNA, one strand shown
CRX, sequence (O43186 whole entry): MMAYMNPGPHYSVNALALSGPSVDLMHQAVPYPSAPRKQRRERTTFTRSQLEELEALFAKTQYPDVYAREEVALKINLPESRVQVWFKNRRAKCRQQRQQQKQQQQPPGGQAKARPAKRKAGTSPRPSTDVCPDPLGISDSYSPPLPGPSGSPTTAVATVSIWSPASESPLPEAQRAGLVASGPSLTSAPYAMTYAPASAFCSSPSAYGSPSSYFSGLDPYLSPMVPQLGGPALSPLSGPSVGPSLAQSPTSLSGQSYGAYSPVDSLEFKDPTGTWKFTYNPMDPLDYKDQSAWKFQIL
How it was run: as §1

ETV1 = ETV1 (Homo sapiens, UniProt P50549 1-477); settings: protein: recombinant; tags: N-terminal GST; dsDNA, one strand shown
ETV1, sequence (P50549 whole entry): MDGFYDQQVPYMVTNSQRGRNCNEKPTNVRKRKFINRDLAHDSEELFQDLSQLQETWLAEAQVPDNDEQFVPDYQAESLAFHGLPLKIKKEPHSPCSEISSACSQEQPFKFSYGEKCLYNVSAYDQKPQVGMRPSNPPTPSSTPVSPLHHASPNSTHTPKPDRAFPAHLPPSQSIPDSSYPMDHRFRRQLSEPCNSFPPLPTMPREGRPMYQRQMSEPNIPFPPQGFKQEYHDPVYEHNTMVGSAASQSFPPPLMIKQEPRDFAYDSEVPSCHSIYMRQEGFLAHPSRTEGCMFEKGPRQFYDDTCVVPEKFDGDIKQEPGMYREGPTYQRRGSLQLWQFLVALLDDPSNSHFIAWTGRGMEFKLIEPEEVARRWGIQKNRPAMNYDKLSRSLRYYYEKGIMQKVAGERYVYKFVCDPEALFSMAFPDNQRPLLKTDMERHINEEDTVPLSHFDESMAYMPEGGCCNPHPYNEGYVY
How it was run: as §1

ERF = molecular target: T6, ERF (Homo sapiens, UniProt P50548 1-548); settings: protein: recombinant; tags: N-terminal GST; dsDNA, one strand shown
T6 sequence: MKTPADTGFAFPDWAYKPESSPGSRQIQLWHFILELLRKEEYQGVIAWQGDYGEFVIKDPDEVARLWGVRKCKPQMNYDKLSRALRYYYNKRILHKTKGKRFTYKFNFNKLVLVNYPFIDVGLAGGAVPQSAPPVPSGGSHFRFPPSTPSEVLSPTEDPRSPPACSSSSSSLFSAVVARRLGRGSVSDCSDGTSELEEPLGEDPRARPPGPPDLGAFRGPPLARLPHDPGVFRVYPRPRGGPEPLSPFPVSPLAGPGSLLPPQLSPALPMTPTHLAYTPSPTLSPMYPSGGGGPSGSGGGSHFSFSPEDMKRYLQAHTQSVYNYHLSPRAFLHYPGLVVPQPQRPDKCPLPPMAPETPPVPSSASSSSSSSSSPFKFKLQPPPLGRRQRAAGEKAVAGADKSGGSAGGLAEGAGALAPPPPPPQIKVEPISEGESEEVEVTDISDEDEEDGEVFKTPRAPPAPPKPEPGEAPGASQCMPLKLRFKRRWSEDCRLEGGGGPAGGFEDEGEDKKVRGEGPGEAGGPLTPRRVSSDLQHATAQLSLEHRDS
How it was run: as §1

ETV3L = molecular target: T7, ETV3L (Homo sapiens, UniProt Q6ZN32 1-361); settings: protein: recombinant; tags: N-terminal GST; dsDNA, one strand shown
T7 sequence: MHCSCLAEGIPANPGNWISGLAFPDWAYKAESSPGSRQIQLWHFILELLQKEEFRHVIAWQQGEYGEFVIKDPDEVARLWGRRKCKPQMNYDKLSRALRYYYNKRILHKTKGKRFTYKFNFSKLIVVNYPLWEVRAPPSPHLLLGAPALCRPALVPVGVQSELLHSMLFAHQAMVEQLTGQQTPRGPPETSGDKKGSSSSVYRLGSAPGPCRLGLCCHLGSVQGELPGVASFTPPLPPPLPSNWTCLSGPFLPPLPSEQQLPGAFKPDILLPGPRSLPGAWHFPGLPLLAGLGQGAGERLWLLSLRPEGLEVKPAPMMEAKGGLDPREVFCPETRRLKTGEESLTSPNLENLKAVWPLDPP
How it was run: as §1

ETS2 = molecular target: T8, ETS2 (Homo sapiens, UniProt P15036 1-469); settings: protein: recombinant; tags: N-terminal GST; dsDNA, one strand shown
T8 sequence: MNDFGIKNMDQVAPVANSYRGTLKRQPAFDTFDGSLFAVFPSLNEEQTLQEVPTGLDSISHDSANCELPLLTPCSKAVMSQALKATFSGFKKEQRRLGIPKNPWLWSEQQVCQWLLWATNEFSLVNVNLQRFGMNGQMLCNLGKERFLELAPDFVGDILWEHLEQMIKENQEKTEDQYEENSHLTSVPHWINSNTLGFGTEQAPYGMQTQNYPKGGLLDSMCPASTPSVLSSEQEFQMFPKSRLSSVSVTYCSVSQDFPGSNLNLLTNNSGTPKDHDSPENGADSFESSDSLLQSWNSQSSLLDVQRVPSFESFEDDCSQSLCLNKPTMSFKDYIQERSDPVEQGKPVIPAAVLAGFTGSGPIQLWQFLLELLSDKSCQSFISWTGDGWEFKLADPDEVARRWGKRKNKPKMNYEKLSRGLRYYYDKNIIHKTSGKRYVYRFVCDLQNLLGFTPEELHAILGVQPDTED
How it was run: as §1

SPDEF = molecular target: T9, SPDEF (Homo sapiens, UniProt O95238 1-335); settings: protein: recombinant; tags: N-terminal GST; dsDNA, one strand shown
T9 sequence: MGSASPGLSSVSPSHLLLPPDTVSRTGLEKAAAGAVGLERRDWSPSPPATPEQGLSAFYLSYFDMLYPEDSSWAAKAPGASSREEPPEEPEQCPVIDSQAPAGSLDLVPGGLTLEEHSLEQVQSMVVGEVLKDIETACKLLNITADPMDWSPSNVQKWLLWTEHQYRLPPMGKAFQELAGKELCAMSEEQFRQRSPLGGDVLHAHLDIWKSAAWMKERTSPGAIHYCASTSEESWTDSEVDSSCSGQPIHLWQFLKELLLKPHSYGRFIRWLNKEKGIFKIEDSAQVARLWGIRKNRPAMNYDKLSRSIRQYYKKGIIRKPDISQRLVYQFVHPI
How it was run: as §1

ETV7 = molecular target: T10, ETV7 (Homo sapiens, UniProt Q9Y603 1-341); settings: protein: recombinant; tags: N-terminal GST; dsDNA, one strand shown
T10 sequence: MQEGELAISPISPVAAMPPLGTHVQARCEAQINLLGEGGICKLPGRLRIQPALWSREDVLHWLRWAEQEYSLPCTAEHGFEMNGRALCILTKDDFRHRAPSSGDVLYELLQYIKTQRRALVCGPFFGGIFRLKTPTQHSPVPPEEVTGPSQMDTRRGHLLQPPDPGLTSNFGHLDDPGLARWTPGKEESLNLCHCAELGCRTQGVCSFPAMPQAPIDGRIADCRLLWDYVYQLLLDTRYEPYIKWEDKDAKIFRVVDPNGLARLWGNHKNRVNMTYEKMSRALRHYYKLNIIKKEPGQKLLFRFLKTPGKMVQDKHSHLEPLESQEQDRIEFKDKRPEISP
How it was run: as §1

ELF5 = molecular target: T11, ELF5 (Homo sapiens, UniProt Q9UKW6-2 1-255); settings: protein: recombinant; tags: N-terminal GST; dsDNA, one strand shown
T11 sequence: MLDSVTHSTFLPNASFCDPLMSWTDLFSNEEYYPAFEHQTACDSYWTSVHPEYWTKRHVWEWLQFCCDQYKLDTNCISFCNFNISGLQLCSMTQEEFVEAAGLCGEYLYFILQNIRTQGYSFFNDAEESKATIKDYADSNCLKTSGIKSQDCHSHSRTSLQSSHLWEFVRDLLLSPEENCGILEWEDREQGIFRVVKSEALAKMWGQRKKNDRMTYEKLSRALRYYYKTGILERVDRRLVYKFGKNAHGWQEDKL
How it was run: as §1

ETV3 = molecular target: T12, ETV3 (Homo sapiens, UniProt P41162-2 1-143); settings: protein: recombinant; tags: N-terminal GST; dsDNA, one strand shown
T12 sequence: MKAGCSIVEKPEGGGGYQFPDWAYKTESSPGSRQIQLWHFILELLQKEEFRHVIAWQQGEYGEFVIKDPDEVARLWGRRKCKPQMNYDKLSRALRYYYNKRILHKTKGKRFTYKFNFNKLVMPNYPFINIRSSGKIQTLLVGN
How it was run: as §1

ETV6 = ETV6 (Homo sapiens, UniProt P41212 1-452); settings: protein: recombinant; tags: N-terminal GST; dsDNA, one strand shown
ETV6, sequence (P41212 whole entry): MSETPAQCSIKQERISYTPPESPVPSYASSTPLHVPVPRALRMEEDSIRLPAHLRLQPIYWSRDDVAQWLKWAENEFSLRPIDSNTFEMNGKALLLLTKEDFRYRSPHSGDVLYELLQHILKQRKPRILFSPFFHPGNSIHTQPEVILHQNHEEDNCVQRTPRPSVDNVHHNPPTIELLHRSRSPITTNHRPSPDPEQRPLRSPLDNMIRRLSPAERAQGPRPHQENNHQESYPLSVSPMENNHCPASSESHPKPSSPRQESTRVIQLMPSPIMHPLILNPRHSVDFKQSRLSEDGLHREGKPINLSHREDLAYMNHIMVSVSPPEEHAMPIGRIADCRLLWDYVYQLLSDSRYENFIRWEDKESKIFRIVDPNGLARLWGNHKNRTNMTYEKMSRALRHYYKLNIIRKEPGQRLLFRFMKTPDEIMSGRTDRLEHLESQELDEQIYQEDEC
How it was run: as §1

Q: Which results are given for TGTTTA?
A: binding signal (FEV): 1.12 fold enrichment (6-mer frequency, TF over GST control); binding signal (ETV5): 1.19 fold enrichment (6-mer frequency, TF over GST control); binding signal (HSF1): 1.12 fold enrichment (6-mer frequency, TF over GST control); binding signal (SPIC): 1.05 fold enrichment (6-mer frequency, TF over GST control); binding signal (ELF4): 1.11 fold enrichment (6-mer frequency, TF over GST control); binding signal (ELK4): 1.25 fold enrichment (6-mer frequency, TF over GST control); binding signal (ETV2): 1.04 fold enrichment (6-mer frequency, TF over GST control); binding signal (ELF3): 1.22 fold enrichment (6-mer frequency, TF over GST control); binding signal (CRX): 1.25 fold enrichment (6-mer frequency, TF over GST control); binding signal (ETV1): 1.09 fold enrichment (6-mer frequency, TF over GST control); binding signal (ERF): 1.22 fold enrichment (6-mer frequency, TF over GST control); binding signal (ETV3L): 1.2 fold enrichment (6-mer frequency, TF over GST control); binding signal (ETS2): 1.13 fold enrichment (6-mer frequency, TF over GST control); binding signal (SPDEF): 1.17 fold enrichment (6-mer frequency, TF over GST control); binding signal (ETV7): 1.3 fold enrichment (6-mer frequency, TF over GST control); binding signal (ELF5): 1.19 fold enrichment (6-mer frequency, TF over GST control); binding signal (ETV3): 1.12 fold enrichment (6-mer frequency, TF over GST control); binding signal (ETV6): 1.19 fold enrichment (6-mer frequency, TF over GST control)
